Tests used:
Conditions in all cases: concentration: 1 μM,replicates: in singlicate; n = 1
IKK-alpha = test system: T1, IKK-alpha
T1 construct: gene CHUK

IKK-beta = test system: T2, IKK-beta
T2 construct: gene IKBKB

IKK-epsilon = test system: T3, IKK-epsilon
T3 construct: gene IKBKE

INSRR = test system: INSRR
INSR = test system: INSR
IRAK1 = test system: IRAK1
IRAK3 = test system: IRAK3
IRAK4 = test system: IRAK4
ITK = test system: ITK
[1] = test system: JAK1(JH1domain-catalytic)
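Note: KINOMEscan kinase panel screen.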

SMILES	%Inh (IKK-alpha) [%]	%Inh (IKK-beta) [%]	%Inh (IKK-epsilon) [%]	%Inh (INSRR) [%]	%Inh (INSR) [%]	%Inh (IRAK1) [%]	%Inh (IRAK3) [%]	%Inh (IRAK4) [%]	%Inh (ITK) [%]	%Inh [1] [%]
C[C@@H](Oc1cc(-n2cnc3ccc(-c4ccncc4)cc32)sc1C(N)=O)c1ccccc1Cl [GSK483724]	7	13	24	0	0	49	81	17	22	0
COc1cc(Nc2nccc(N3CCC(NC(=O)c4cccc(C#N)c4)C3)n2)cc(OC)c1OC (stereo not shown) [GSK1379751]	19	0	5	0	0	58	70	15	0	0
COc1cccc(OC)c1C(=O)Nc1cccc(-c2nn3ccccc3c2-c2ccnc(Nc3cccc(F)c3)n2)c1 [GSK361065]	0	0	4	0	0	0	0	0	93.8	0
O=C(Nc1ccccc1)c1cccc(Oc2ccc3nccn3n2)c1	0	0	91.5	86	0	25	3	21	0	0
Cl.Nc1n[nH]c2cc(-c3ccccn3)ccc12 [GSK2189892]	0	0	24	0	0	0	6	0	4	10
CCCC(=O)Nc1n[nH]c2ncccc12 [SB-601436]	0	0	0	0	0	0	0	0	0	5
C[C@@H]1CNc2c(sc3ccc4nc(-c5ccc(O)cc5)ccc4c23)C(=O)N1	27	24	14	0	7	97.1	14	14	3	0
CC(C)S(=O)(=O)N1CCN(Cc2ccc3c(c2)nc(NC(=O)c2ccsc2)n3C[C@H](O)c2ccccc2)CC1 [GW635815]	20	13	52	27	67	90	49	80	97.6	5
COC(=O)c1cccc(NC(=O)NC2CCN(c3ccnc(Nc4cc(OC)c(OC)c(OC)c4)n3)C2)c1 (stereo not shown) [GSK1379767]	0	0	40	0	11	62	79	11	11	9
Cc1nnc(-c2ccc3occ(-c4ccc(S(C)=O)cc4)c3n2)o1 (stereo not shown)	0	0	0	0	0	0	0	0	8	8
Cn1ccc2ncnc(Oc3ccc(NC(=O)Nc4ccnc(C(F)(F)F)c4)c(Cl)c3)c21	46	13	0	3	5	14	0	12	0	1
FC(F)(F)c1cc(Br)cc(Nc2nccc(-c3cnn4ncccc34)n2)c1 [GW810578]	13	9	0	11	8	92	58	0	0	3
C[C@@H]1CNc2c(sc3ccc4nc(-c5ccncc5)ccc4c23)C(=O)N1	14	0	0	0	0	78	42	0	0	0

— PMC5540273 (PLoS ONE, 2017)
